Test results taken from PubChem BioAssay AID743365 (National Center for Advancing Translational Sciences (NCATS), 2014).

Assay: qHTS profiling of inhibitors of Plasmodium falciparum (DD2) proliferation (acoustic dispense)
Settings: P. falciparum Dd2 in erythrocytes, SYBR Green DNA, 72 h; at 49.8 µM (top of the series) unless noted

| SMILES | parasite growth, lower = inhibition |
| --- | --- |
| CCN(CC)Cc1cc(Nc2ccnc3cc(Cl)ccc23)ccc1O | 0.736% [at 23.2 µM] |
| CN(C)c1ccc(C(=C2C=CC(=[N+](C)C)C=C2)c2ccc(N(C)C)cc2)cc1 | 96.3% |
| O=C1C(=O)c2ccccc2C(O)=C1C1CCC(c2ccc(Cl)cc2)CC1 (configuration not stated) | 3.04% |
| COc1ncc(-c2ccc3nccc(-c4ccnnc4)c3c2)cc1NS(=O)(=O)c1ccc(F)cc1F | -0.286% |
| O=C(Nc1ccc([N+](=O)[O-])cc1Cl)c1cc(Cl)ccc1O | 87.9% |
| C=CCn1c(=O)c2cnc(Nc3ccc(N4CCN(C)CC4)cc3)nc2n1-c1cccc(C(C)(C)O)n1 | -0.0983% |
| COc1cc(NC(C)CCCN)c2ncccc2c1 (configuration not stated) | -0.0889% |
| CC(C=CC(=O)NO)=C[C@@H](C)C(=O)c1ccc(N(C)C)cc1 | -0.545% |
| C=C[C@@H]1CN2CC[C@@H]1C[C@H]2[C@H](O)c1ccnc2ccc(OC)cc12 | 0.438% |
| COc1cc(C)c2c(Oc3cccc(C(F)(F)F)c3)c(OC)cc(NCCCC(C)N)c2n1 (configuration not stated) | -0.465% |
| c1cncc(CN2CCC(n3ncc4c(N5CCOCC5)nc(-c5ccc6[nH]ccc6c5)nc43)CC2)c1 | 0.462% |
| Cn1c(=O)n(-c2ccc(C(C)(C)C#N)cc2)c2c3cc(-c4cnc5ccccc5c4)ccc3ncc21 | 1% |
| Clc1ccc2c(N3CCN(CCCN4CCN(c5ccnc6cc(Cl)ccc56)CC4)CC3)ccnc2c1 | -0.434% [at 23.2 µM] |
| CC(=O)Nc1nc(C)c(-c2ccc(Cl)c(S(=O)(=O)NCCO)c2)s1 | -0.252% |
| CCCC[C@@H]1C[C@@H](C(=O)NC([C@H](C)Cl)[C@H]2O[C@H](S)[C@H](O)[C@@H](O)[C@@H]2O)N(C)C1 (some centres not stated) | 20.5% |
| COc1cc(NCc2ccc3nc(N)nc(N)c3c2C)cc(OC)c1OC | -1.45% |
| COC1=C2C[C@@H](C)C[C@H](OC)[C@@H](O)[C@@H](C)C=C(C)[C@H](OC(N)=O)[C@@H](OC)C=CC=C(C)C(=O)NC(=CC1=O)C2=O | -0.39% |
| Cn1c(=O)c(-c2c(Cl)cccc2Cl)cc2cnc(Nc3cccc(C(=O)O)c3)nc21 | -0.0499% |
| CCCCCCCCCCOc1cc2c(=O)c(C(=O)OCC)c[nH]c2cc1OCC | 1.27% |
| NC(=NCCCCCCN=C(N)N=C(N)Nc1ccc(Cl)cc1)N=C(N)Nc1ccc(Cl)cc1 | 3.29% |
| COc1ccc(-c2ccc3ncc4c(c3c2)n(-c2ccc(N3CCNCC3)c(C(F)(F)F)c2)c(=O)n4C)cn1 | 2.81% |
| C[C@@H](Oc1ccc2[nH]nc(C=Cc3cnn(CCO)c3)c2c1)c1c(Cl)cncc1Cl | 1.14% |
| Cn1cnc(=N)c2[nH]cnc21 | 0.26% |
| CO[C@@H]1C(N(C)C(=O)c2ccccc2)C[C@H]2O[C@]1(C)n1c3ccccc3c3c4c(c5c6ccccc6n2c5c31)C(=O)NC4=O (some centres not stated) | 10.1% |
| Cn1cc(C2=C(c3c4n(c5ccccc35)CCC(CN)C4)C(=O)NC2=O)c2ccccc21 (configuration not stated) | 2.27% |
| CC(Sc1nc2ccccc2[nH]1)C(=O)NN=Cc1cc(Br)ccc1O (configuration not stated) | 99.5% [at 4.15 µM] |
| Cc1ccc([N+](=O)[O-])cc1S(=O)(=O)N(C)N=Cc1cnc2ccc(Br)cn12 | 6.06% |
